Assay results reported in PubChem BioAssay (NCI).
About 83,000 compounds went through this panel and 20% of them were active in at least one assay; those are over-represented in the sample as a whole.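 The test compound was applied at a single concentration to cells in 96-well plates for 48 hours, and percent growth was recorded.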 Activity calls are given as the source filed them. Rule for the calls: active = growth percent below 10; inactive = the rest.

What follows are molecules tested on OVCAR-5 ovarian (assay: NCI-60 one-dose screen, 48 h (100 = growth as untreated, 0 = no growth, -100 = all killed)). Conditions: 10 µM unless noted.

Structure (SMILES) | growth
CCOC(=O)c1cnn(-c2nc(-c3ccc(F)cc3)c(C#N)c(N3CCOCC3)n2)c1N | 95% (inactive)
Cc1c(O)c(=O)ccn1-c1nc2ccccc2s1 | 98.7% (inactive)
Nc1ccc(C2=NN(C(=O)c3cc(-c4ccc(Cl)cc4)nc4ccccc34)C(c3ccc(Cl)cc3)C2)cc1 (configuration not stated) | 81.3% (inactive)
COc1ccc2nc(-c3ccc(OC)c(OC)c3)cc(-c3nnc(SCC(=O)Nc4ccc(C(C)=O)cc4)o3)c2c1 | 109% (inactive)
CNCc1cccc2c1OCCOCCOCCN(CCN1CCOCC1)S(=O)(=O)c1ccc(cc1)-c1cnc(N)c(n1)C(=O)N2 | 119% (inactive)
COc1cc(C2=NN(C(C)=O)C(c3cccc(Nc4ccnc5cc(C(F)(F)F)ccc45)c3)C2)cc(OC)c1OC (configuration not stated) | 82.7% (inactive)
CC(C)CSc1nc(Nc2ccccc2)c(C#N)c(-c2ccc(F)cc2)n1 | 40.8% (inactive)
CNc1cccc2c1C(=O)c1cccc(N)c1C2=O | 73.8% (inactive)
NC(=O)c1ccc(C2C3=C(CCCC3=O)OC3=C2C(=O)c2ccccc2C3=O)cc1 (configuration not stated) | 96.4% (inactive)
C=CCn1c(SCC(=O)Nc2ccc(C(=O)/C=C/c3ccc(Cl)cc3)cc2)nnc1-c1cc(OC)c(OC)c(OC)c1 | 116% (inactive)
C=C1C(=O)O[C@H]2[C@H]1CC/C(C=Nc1c(N)cc(F)cc1Br)=C\CC[C@@]1(C)O[C@@H]21 | 103% (inactive)
COc1cc(-c2csc(NC(=O)Nc3ccc(Cl)cc3)n2)cc(OC)c1OC | 76.9% (inactive)
COc1ccc(C(=O)c2cc(OC)c(C)c(OC)c2)cc1OC(=O)CCl | 74.8% (inactive)
Nc1c(C(=O)Nc2cccc3ccccc23)sc2nc3c(cc12)COCC3 | 87.9% (inactive)
CN(C)C(CNc1oc(-c2cccc3ccccc23)nc1C#N)c1ccco1 (configuration not stated) | 94.6% (inactive)
Cc1cnc(-c2ccc(-c3ccc(NC(=O)Nc4c(F)cc(F)cc4F)cc3F)c3c2C(=O)NC3)[nH]1 | 71% (inactive)
COc1ccc(-c2cc(C(=O)N3N=C(c4ccc(N)cc4)CC3c3ccc(OC)cc3)c3cc(OC)ccc3n2)cc1 (configuration not stated) | 103% (inactive)
COc1cc([C@H](C)c2ccc3ccccc3c2)cc(OC)c1OC | 62.1% (inactive)
O=c1nc(-c2ccccc2)c2cc(-c3ccc(N4CCCC4)nc3)ccc2[nH]1 | 98.7% (inactive)

Structure (SMILES) | growth
Cc1cccc2nc3c(n12)C(=O)C(=O)c1ccccc1-3 | 104% (inactive)
CC(=O)Nc1c(C(=O)Nc2ccccc2)sc2nc3c(cc12)C(OC(C)=O)CCC3 (configuration not stated) | 108% (inactive)
CCN1CCN(c2ccc(NC(=O)Nc3nc4ccc(-c5ccccc5OC)cc4s3)cc2)CC1 | -11.5% (active)
Cc1cc(Cl)cc(CN(Cc2ccccc2)Cc2c(O)ccc3ccccc23)c1O | 116% (inactive)
COC1=CC=CC2(OC)C3(O)CCCc4cccc(c43)N3C(=O)COC132 (configuration not stated) | 104% (inactive)
C=C1C(=O)O[C@H]2[C@H]1CC/C(COC(=O)N1CCC[C@H]1C(=O)Nc1ccc(OC)c(C(N)=O)c1O)=C\CC[C@@]1(C)O[C@@H]21 | 68.5% (inactive)
Cc1cc(C)nc(NS(=O)(=O)c2ccc(Nc3ccc4c5c(n(CCCN(C)C)c(=O)c4c3)-c3ccccc3C5=O)cc2)n1 | 111% (inactive)
COc1cc(NC(=O)c2cc(O)c(C/C=C(\C)CCC=C(C)C)c(O)c2)cc2c1O[C@]1(C)CC[C@@H](O)C(C)(C)[C@H]1C2 | 44.9% (inactive)
CCCCCCN1C(=O)CN=C1Nc1ccc2cc3ccc(NC4=NCC(=O)N4CCCCCC)cc3nc2c1 | 75% (inactive)
Nc1ccc(C2=NN(C(=O)c3cc(-c4ccc(Cl)cc4)nc4ccccc34)C(c3ccccc3)C2)cc1 (configuration not stated) | 73.4% (inactive)
CN(CCC#N)C(=O)Nc1ccccc1 | 111% (inactive)
C=C(C)[C@@H]1CC[C@]2(C(=O)OCCCC[P+](c3ccccc3)(c3ccccc3)c3ccccc3)CC[C@]3(C)[C@H](CC[C@@H]4[C@@]5(C)CC[C@H](OC(=O)C(Cl)Cl)C(C)(C)[C@@H]5CC[C@]43C)[C@@H]12 | -1.72% (active)
CSc1cccc(NC(=O)Nc2nc3c(C)cccc3s2)c1 | 117% (inactive)
O=C(O)c1cn(C2CC2)c2cc(N3CCN(Cc4nnc(Nc5ccccc5)o4)CC3)c(F)cc2c1=O | 94% (inactive)
O=C1CS/C(=N/c2nnc(-c3ccc(O)cc3)s2)N1 | 103% (inactive)
COc1ccc2c(c1)C1(C(=O)N2)C(C#N)=C(c2ccccc2)Nc2c1c(-c1ccccc1)nn2-c1ccccc1 (configuration not stated) | 83.1% (inactive)
CCN1CCC[C@H]1c1cc(O)c2c(c1OC)C[C@H]1C[C@H]3[C@H](N)C(=O)C(C(N)=O)=C(O)[C@@]3(O)C(=O)C1=C2O | 4.81% (active)
O=C(/C(=C/c1ccc([N+](=O)[O-])cc1)SCc1ccccc1)c1ccc(Cl)cc1 | 95.4% (inactive)
